# Measured values as given in PubChem BioAssay (NCI).
# The panel holds about 83,000 compounds, 20% with a hit somewhere; the sample as a whole holds those more often.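 Cell lines were cultured in 96-well plates, exposed to a single compound concentration, and assessed for percent growth 48 hours later.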 Values without a mark were called inactive. The source made the active and inactive calls. How the source made its calls: active means growth percent below 10; inactive means the rest.
# Key:
# Test in all cases: NCI-60 one-dose screen, 48 h (100 = growth as untreated, 0 = no growth, -100 = all killed)
# Settings in all cases: 10 µM unless noted
# NCI-H226 lung = test system: NCI-H226 lung
# NCI-H322M lung = test system: NCI-H322M lung
# NCI-H460 lung = test system: NCI-H460 lung
# HOP-92 NSCLC = test system: HOP-92 NSCLC
# NCI-H522 lung = test system: NCI-H522 lung
# A549/ATCC NSCLC = test system: A549/ATCC NSCLC
# 786-0 renal = test system: 786-0 renal
# HOP-62 NSCLC = test system: HOP-62 NSCLC
# COLO 205 colon = test system: COLO 205 colon
SMILES,growth (NCI-H226 lung),growth (NCI-H322M lung),growth (NCI-H460 lung),growth (HOP-92 NSCLC),growth (NCI-H522 lung),growth (A549/ATCC NSCLC),growth (786-0 renal),growth (HOP-62 NSCLC),growth (COLO 205 colon)
COc1ccc2c(c1)/C(=C\c1sc(=S)[nH]c1O)C(C(=O)O)=N2,99.3%,102%,108%,91.6%,87.6%,99.8%,102%,–,–
O=[N+]([O-])c1ccc2[nH]cc(-c3c4ccsc4cc4[nH]c5ccc([N+](=O)[O-])cc5c34)c2c1,-9.9% (active),20.4%,4.39% (active),26.8%,-22.9% (active),5.78% (active),-44% (active),10.8%,-50.3% (active)
CC(=[N-])N1CCC[C@@H](Nc2c3ccccc3nc3ccccc23)C1.[Cl][Pt].[NH-]CCC[NH-],-4.62% (active),44.9%,0.597% (active),28.7%,-18.5% (active),7.75% (active),53.5%,51.9%,–
C[C@@H](C[C@H](CCOCc1cccnc1)c1ccccc1)c1cc2ccccc2o1,80.2%,90.5%,98.4%,84.9%,78.2%,90.2%,93.8%,81.8%,–
Cc1nc(Nc2ccc(NC(=S)Nc3ccccc3)cc2)c2ccccc2n1,97.4%,103%,107%,115%,105%,95.9%,103%,–,106%
CCOC(=O)N1CCc2c(sc3c2C(=O)N[C@H](c2ccc(OC)cc2)N3)C1,94.7%,105%,104%,92.6%,76%,85.4%,97.8%,68.4%,–
CO/C(=C1/NC(=O)C(Cc2ccc(O)c(Br)c2)N(C)C(=O)C(C)NC(=O)CCC/C=C(\C)CCC(C)OC1=O)c1ccccc1 (stereo not given),-33.9% (active),-34.3% (active),-22.1% (active),-53.9% (active),-61.1% (active),-49.5% (active),-35.6% (active),-19.7% (active),7.23% (active)
C=C(C=O)C1CCC2(C(=O)O)CCC3(C)C(CCC4C5(C)CCC(O)C(C)(C)C5CCC43C)C12 (stereo not given),5.95% (active),31.3%,-12.8% (active),–,24.2%,34.1%,-37.3% (active),–,–
C=C(C)[C@@H]1CC[C@@]2(C(=O)O)CC[C@]3(C)C(CCC4[C@@]5(C)CCC(OS(=O)(=O)c6ccccc6)C(C)(C)C5CC[C@]43C)C12 (stereo not given in full),69.2%,73.6%,42.3%,51%,32.5%,17.8%,56.5%,57.4%,–
NS(=O)(=O)Oc1ccc(-c2sc3cc(O)ccc3c2C(=O)c2ccc(OCCN3CCCCC3)cc2)cc1,79%,90.6%,20.3%,60.4%,65.8%,33.4%,71.6%,67%,–
CC1=CC(=O)C(C(C)C)=CC1=Nc1cc(Br)c(O)c(Br)c1,84.1%,53.6%,5.15% (active),35.5%,55%,28.2%,9.71% (active),12.7%,144%
CC(C)OC(=O)NNC(=O)c1ccncc1,107%,92.3%,106%,113%,88.9%,105%,104%,108%,110%
Cn1nnnc1-c1ccc(N)cc1,107%,92.7%,105%,96.3%,84.2%,95.6%,93.8%,95.9%,110%
CN1CCN(C(=O)[C@@]2(C)CC[C@]3(C)CC[C@]4(C)C(=CC[C@@H]5[C@@]6(C)C/C(=C/c7ccncc7)C(=O)C(C)(C)[C@@H]6CC[C@]54C)[C@@H]3C2)CC1,88.6%,79.7%,24.4%,–,69%,45.9%,58.4%,68.4%,–
O=c1[nH]c(=O)n(C2CC(O)C(CO)O2)cc1CO (stereo not given),98.2%,102%,65.9%,105%,101%,86.5%,-18.5% (active),32.8%,120%
COc1cccc(-c2cnco2)c1OCc1c(C)c(COc2c(OC)cccc2-c2cnco2)c(C)c(COc2c(OC)cccc2-c2cnco2)c1C,21.8%,70.7%,52.2%,-6.35% (active),33.9%,51.8%,2.94% (active),42.1%,83.4%
COc1cc(/C=C/C(=O)c2ccc(Nc3nc(Nc4ccccc4)nc(Nc4ccc(Cl)cc4)n3)cc2)cc(OC)c1OC,39.2%,73.3%,50.5%,–,77.3%,84.5%,-25.4% (active),52.7%,94.8%
C[N+](C)(C)CCOC(OCC[N+](C)(C)C)(c1ccccc1)c1ccccc1,107%,129%,106%,91%,93%,100%,114%,106%,116%
COc1ccc(N=c2nc3sc4cc(Cl)ccc4n3c(N)c2C#N)cc1,24.4%,93.4%,102%,88.4%,88.6%,62.4%,22.1%,102%,–
O=C1C=CC(=Nc2cc(Br)c(O)c(Br)c2)C=C1,93.9%,105%,109%,29.5%,-14.6% (active),118%,70.2%,82.1%,113%
CCN1CCN(c2ccc(Nc3cc(-c4cccnc4Nc4c(Cl)c(OC)cc(OC)c4Cl)ncn3)cc2)CC1,47%,68.7%,23.7%,54.5%,75.9%,39.9%,89.2%,40.6%,–
CC(=O)Nc1cccc(C2=CC(c3ccc(C)cc3)n3ncnc3N2)c1 (stereo not given),92.7%,107%,107%,77.7%,94.8%,108%,95%,101%,–
Cc1cnc(Nc2ccc(N3CCN(C)CC3)cc2)nc1Nc1ccc(Cl)c(NS(=O)(=O)C(C)(C)C)c1,7.11% (active),37.2%,20.5%,–,-28.8% (active),-26.1% (active),-30.4% (active),14.1%,–
Cc1c(C(=O)O)nnn1-c1nccs1,95.9%,99.8%,98.5%,82.4%,77.9%,79.2%,97.1%,84.1%,107%
CN1CCN(CCCOc2ccc3nc(Nc4cc(Cl)cc(Cl)c4)ccc3c2)CC1,-9.2% (active),-55.5% (active),-76.2% (active),-27% (active),-81.4% (active),-81% (active),-75.6% (active),-87.5% (active),–
C=C1C(=O)O[C@H]2[C@H]1CC/C(Cn1cc(CNCCc3c[nH]c4ccc(Cl)cc34)nn1)=C\CC[C@@]1(C)O[C@@H]21,91.1%,85.7%,99%,-7.88% (active),-91% (active),84.1%,67.4%,78.7%,–
Cc1[nH]c(-c2nc3ccccc3[nH]2)c(C)c1C(=O)NNc1ccc(Cl)cc1,84.1%,89.6%,103%,90.6%,80.9%,93.1%,94.7%,98.7%,–
COc1ccc(/C=C(\C#N)n2nnc3ccccc32)cc1,1.15% (active),25.8%,2.42% (active),24.7%,21.2%,19.5%,7.4% (active),26.2%,–
Cc1cc2c(F)c(Oc3ncnc(Nc4ccc(N5C[C@@H](C)N[C@@H](C)C5)cc4)c3C#N)cc(F)c2[nH]1,74.1%,47.9%,6.38% (active),89.1%,-21.8% (active),13.7%,–,75.8%,-56.5% (active)
CCc1nc2ccccc2[nH]1,99.7%,110%,102%,99.7%,103%,107%,112%,105%,–
